Test in all cases: cross-link between two proteins; cross-linking mass spectrometry
The target of experiment [1] is Large ribosomal subunit protein bL25 (UniProt P68919).
The target in experiment [2] is Large ribosomal subunit protein uL23 (UniProt P0ADZ0).
The target of experiment [3] is Small ribosomal subunit protein bS1 (UniProt P0AG67).
The target of experiment [4] is Small ribosomal subunit protein uS14 (UniProt P0AG59).

As for “Large ribosomal subunit protein bL9, P0A7R1”, in experiment [1], the “listed as a hit” value is listed as “yes”. Same read-out and setting: the same measure for “Large ribosomal subunit protein uL16, P0ADY7”: “yes”. In the case of “Large ribosomal subunit protein uL29, P0A7M6”, the “listed as a hit” value in experiment [2] is listed as “yes”. Turning to “Small ribosomal subunit protein bS18, P0A7T7”, the “listed as a hit” value in experiment [3] is “yes”. Take “Small ribosomal subunit protein uS3, P0A7V3”: in experiment [4], the “listed as a hit” value is on record as “yes”.

For the substance “Large ribosomal subunit protein bL31, P0A7M9”, the “listed as a hit” value in experiment [4] was “yes”.

The values are drawn from PMC12615815.
